Inconclusive results are not listed. Calls of active or inactive are those of the source. The calls were made as follows: active = hit-call score of the fitted dose curve at least 0.9, where 1 is the maximum; inconclusive = response in the unintended direction; inactive = score below 0.9.

Read-out in the assay: organic anion transporter (SLCO1B1), SLCO1B1 (gene 10599)
Put plainly: CLD_SLCO1B1_48hr: CellzDirect (CLD) Gene Expression Assay for organic anion transporter (SLCO1B1) at 48 hours (AID 2283707). As to the method:
CLD_48hr is a cell-based, multiplexed-readout assay that uses hepatocyte, a human liver primary cell, with measurements taken at 48 hours after chemical dosing in a 96-well plate.CLD_SLCO1B1_48hr is one of 16 assay component(s) measured or calculated from the CLD_48hr assay. It is designed to make measurements of mRNA induction, a form of inducible reporter, as detected with chemiluminescence signals by Quantitative Nuclease Protection Assay (qNPA) technology.Data from the assay component CLD_SLCO1B1_48hr was analyzed at the endpoint, CLD_SLCO1B1_48hr, in the positive analysis fitting direction relative to DMSO as the negative control and baseline of activity. Using a type of inducible reporter, gain-of-signal activity can be used to understand changes in the reporter gene as they relate to the gene SLCO1B1. Furthermore, this assay endpoint can be referred to as a primary readout. To generalize the intended target to other relatable targets, this assay endpoint is annotated to the transporter intended target family, where subfamily is organic anion transporter.
Human hepatocyte cultures were treated daily for two consecutive days with fresh dosing solutions containing appropriate concentrations of the 320 ToxCast chemicals (chemical identities were blinded to CellzDirect and other ToxCast collaborators), vehicle control (0.2% DMSO), and positive control inducers as summarized in Table 1. Due to the large number of treatment groups and chemicals examined, the ToxCast chemicals were divided into two groups (spanning two independent cultures of hepatocytes from separate donor preparations (Hu778: ToxCast plates 1 and 2; Hu776: ToxCast plates 3 and 4). Each preparation of human hepatocyte cultures was treated with respective vehicle control, medium only control, set of six positive controls/reference chemicals for the five hepatic receptor pathways, and a subset of eight of the ToxCast chemicals (indoxacarb, pyrithiobac-sodium, norflurazon, cyhalofop-butyl, methomyl, thiram, acetochlor, and propiconazole). These replicate data, coupled with internal replicates designed within the blinded ToxCast chemical library, provided additional data to evaluate interindividual differences between hepatocyte preparations and their potential impact on chemical profiles.Cell morphology and integrity were evaluated using phase-contrast microscopy as an indicator of hepatocyte cell health (Tyson & Green, 1987). Cultures for each treatment group (i.e., media, vehicle [0.2% DMSO], positive control inducers [multiple concentrations], and the ToxCast chemicals [multiple concentrations]) were observed and cell morphology was assessed relative to vehicle control cultures at each harvest time point (0, 6, 24, or 48 h). […] Images were evaluated at the conclusion of the study to assess changes in cell integrity and account for the effects of chemical exposure on uncharacteristic changes in concentration-dependent gene expression profiles. The results from these determinations of apparent cytotoxicity were annotated (yes/no) alongside the corresponding qNPA data for reference.At the conclusion of each treatment period, hepatocyte cultures (96-well) were washed with 1 volume of HBSS, lysed by addition of 25 ul ArrayPlate lysis buffer (HTG, Tucson, AZ), and 70 ul/well of Denaturation Oil, denatured by incubation at 95C for 10 min, and frozen at approximately -70C until analysis by nuclease protection assay (qNPA) (Roberts et al., 2007). For qNPA analysis, cell lysates were thawed at 50C for approximately 30 min, qNPA probes were added, and samples were incubated at 95C for 10 min to begin the detection process by denaturing the target RNA, dissociating the duplexes and secondary structure hybridization. At the conclusion of the hybridization period, S1 nuclease reagent was added to each sample to digest all nonprotected nucleotides at 50C for 60-90 min. […]
On to `CCOC(=O)[C@H](C)Oc1ccc(Oc2nc3ccc(Cl)cc3o2)cc1`, for which the molecule was classed as inactive.

Take `CCCCOC(=O)C(C)Oc1ccc(Oc2ccc(C(F)(F)F)cn2)cc1` (stereo not drawn): the molecule was called inactive.

On to `COC(=O)c1ccccc1S(=O)(=O)NC(=O)Nc1nc(OC(F)F)cc(OC(F)F)n1`, for which the result was inactive.

On to `COC(=O)c1cccc(C)c1S(=O)(=O)NC(=O)Nc1nc(OCC(F)(F)F)nc(N(C)C)n1`, for which the call was inactive.

As for `CCC(C)OC(=O)N1CCCCC1CCO` (stereo not drawn), the molecule was called inactive.

For the molecule `CCSC(=O)N(CC(C)C)CC(C)C`, the molecule was called inactive.

In the case of `CC(C)(c1ccc(O)cc1)c1ccc(O)cc1`, the outcome was inactive.

Consider `CSC(=O)c1cccc2nnsc12`, for which the call was inactive.

Consider `CCNc1nc(N)nc(Cl)n1`, for which the molecule was called inactive.

Take `CCCOC(=O)c1ccc(C(=O)OCCC)nc1`: the outcome was inactive.

With `COC(=O)CSc1cc(N=c2sc(=O)n3n2CCCC3)c(F)cc1Cl`, the outcome was inactive.

Consider `CCOC(=O)C(C)Oc1ccc(Oc2cnc3cc(Cl)ccc3n2)cc1` (stereo not drawn), for which the call was inactive.

On to `CCCCC(CC)COC(=O)c1ccccc1C(=O)O` (stereo not drawn), for which the outcome was inactive.

For `CCCOC(=O)NCCCN(C)C`, the outcome was inactive.

Turning to `CCC(O)=C1C(=O)CC(C(=O)O)CC1=O` (stereo not drawn), the outcome was inactive.

On to `CCCCOC(=O)[C@@H](C)Oc1ccc(Oc2ccc(C(F)(F)F)cn2)cc1`, for which the call was inactive.

As for `C#CCOC(=O)[C@@H](C)Oc1ccc(Oc2ncc(Cl)cc2F)cc1`, the molecule was called inactive.

Take `OB(O)O`: the result was inactive.

As for `CCCN(CCC)C(=O)SCC`, the molecule was classed as inactive.

`CCOC(=O)NCCOc1ccc(Oc2ccccc2)cc1`: the result was inactive.

On to `COc1c(Cl)ccc(Cl)c1C(=O)O`, for which the call was inactive.

Take `c1ccc(Nc2ccccc2)cc1`: the molecule was called inactive.

Take `COCCO`: the outcome was inactive.

Values taken from PubChem BioAssay (EPA / NIEHS).
